SMILES strings stand for the structures. Hit rate of the full screen: of about 310,000 compounds, about 14,000 (4.5%) showed an effect of 50% or more. Effects have a minus sign here. The entries come from a sample that favours strong results as a whole.
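Also: peak tail current of the secondary pulse compared with the same well before compound.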

In this test the target is human ether-à-go-go-related gene (hERG) potassium channel (human, UniProt Q12809). Briefly: primary screen, population patch clamp on CHO cells stably expressing hERG; higher = less effect of the substance.
human ether-à-go-go-related gene (hERG) potassium channel, sequence (Q12809 whole entry, looked up): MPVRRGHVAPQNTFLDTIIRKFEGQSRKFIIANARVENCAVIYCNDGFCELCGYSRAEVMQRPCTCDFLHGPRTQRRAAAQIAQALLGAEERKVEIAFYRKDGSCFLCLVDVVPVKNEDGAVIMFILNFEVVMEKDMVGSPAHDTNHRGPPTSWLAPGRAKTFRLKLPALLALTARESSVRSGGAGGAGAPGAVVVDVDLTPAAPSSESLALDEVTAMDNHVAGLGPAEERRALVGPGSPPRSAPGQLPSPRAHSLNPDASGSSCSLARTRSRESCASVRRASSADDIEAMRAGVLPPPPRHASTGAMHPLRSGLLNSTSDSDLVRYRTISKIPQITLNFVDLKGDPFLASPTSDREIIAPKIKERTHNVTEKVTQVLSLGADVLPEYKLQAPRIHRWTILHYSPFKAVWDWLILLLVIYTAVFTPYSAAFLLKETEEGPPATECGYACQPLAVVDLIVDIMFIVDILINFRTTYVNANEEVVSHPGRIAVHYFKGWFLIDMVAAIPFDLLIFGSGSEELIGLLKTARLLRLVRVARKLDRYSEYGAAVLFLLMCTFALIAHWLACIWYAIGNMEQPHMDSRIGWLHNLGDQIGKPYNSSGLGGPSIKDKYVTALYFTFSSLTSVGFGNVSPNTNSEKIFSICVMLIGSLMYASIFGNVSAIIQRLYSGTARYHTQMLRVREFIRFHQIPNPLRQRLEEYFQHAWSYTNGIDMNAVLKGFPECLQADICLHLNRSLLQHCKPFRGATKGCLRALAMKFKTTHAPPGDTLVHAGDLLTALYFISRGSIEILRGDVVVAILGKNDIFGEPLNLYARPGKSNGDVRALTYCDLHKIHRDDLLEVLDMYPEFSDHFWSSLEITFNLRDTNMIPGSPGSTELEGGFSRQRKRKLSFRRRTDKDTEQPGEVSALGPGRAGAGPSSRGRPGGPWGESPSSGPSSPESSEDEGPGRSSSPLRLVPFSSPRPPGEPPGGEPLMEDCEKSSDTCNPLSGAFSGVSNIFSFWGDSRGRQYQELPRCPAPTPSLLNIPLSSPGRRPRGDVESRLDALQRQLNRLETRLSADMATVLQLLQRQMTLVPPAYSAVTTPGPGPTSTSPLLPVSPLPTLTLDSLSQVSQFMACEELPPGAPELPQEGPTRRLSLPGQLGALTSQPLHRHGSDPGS
Regarding `COc1ccc(CCNC(=O)CCCCCN2C(=O)c3ccccc3C2=O)cc1`, the “hERG current change (%, negative = inhibition) at 10uM” value is on record as -28.6%. Then `Cc1ccnc(NC(=O)CN(C)S(=O)(=O)c2cccc3nsnc23)c1`, with 7.8%; and `Cc1ccc([N+](=O)[O-])cc1S(=O)(=O)N1CCN(C)CC1`, with 0.51%. Next, `CC(C)C[C@@H](C(=O)N[C@@H](C(=O)O)c1ccccc1)N1C(=O)N2CCc3c([nH]c4ccccc34)[C@@]2(C)C1=O`: -6.67%.

Consider `COc1ccc(S(=O)(=O)N2CCOCC2)cc1NC(=O)CSc1nnc(C2CC2)n1C1CC1`, for which the “hERG current change (%, negative = inhibition) at 10uM” value is on record as 2.57%.

For the compound `Cc1cc(C)n2nc(C(=O)OCCOc3ccc(F)cc3)nc2n1`, the “hERG current change (%, negative = inhibition) at 10uM” value worked out at -12.3%.

Regarding `CCCc1cc(=O)[nH]c(-n2[nH]c3c(c2=O)CCCC3)n1`, the “hERG current change (%, negative = inhibition) at 10uM” value is recorded as 13.9%. Next, `Cn1c(SCC(=O)Nc2cccc(F)c2)nnc1-c1cccnc1`: -33.1%. Then `Cc1ccc(NC(=O)c2nc(C)n(-c3ccc([N+](=O)[O-])cc3)n2)cc1`, with -32.2%. Next, `CC(C)CC(=O)N1CCN(Cc2ccccc2[N+](=O)[O-])CC1.O=C(O)C(=O)O`: -7.35%; `CCOc1ccc2nc(NC(=O)c3cnccn3)sc2c1`: 2.76%. Consider `Cc1nc2ccn(Cc3ccccc3)c(=O)c2cc1C(=O)N1CCN(c2ccccc2)CC1`, for which the “hERG current change (%, negative = inhibition) at 10uM” value is listed as -74%. Next, `Clc1ccc(CSc2ccc(-c3cccnc3)nn2)cc1`: -48.6%; `O=C(NCc1cccnc1)c1sc2ccccc2c1Cl`: -28.9%; `CCNc1nc(NCC)nc(SCCOc2ccc(C)cc2)n1`: -40.6%. Take `CCOCCCNC(=O)c1cc(Sc2ccc(F)cc2)nc2ccccc12`: the “hERG current change (%, negative = inhibition) at 10uM” value is given as -12.4%. Consider `CC(=O)Nc1ccccc1-c1nc2cc(C#N)c(C#N)cc2[nH]c1=O`, for which the “hERG current change (%, negative = inhibition) at 10uM” value was -4.17%. For the compound `COc1cc(C(=O)N/N=C/c2ccc(OC)c(CN3CCN(c4ccc(F)cc4)CC3)c2)ccc1O`, the “hERG current change (%, negative = inhibition) at 10uM” value was -75.3%. For `CCN1C(=NCC(C)C)N[C@@H](CCc2ccccc2)[C@H](C(=O)NCC(C)C)[C@H]1C`, the “hERG current change (%, negative = inhibition) at 10uM” value is on record as -16.2%.

Consider `CCSc1nc2c(c(=O)[nH]c(=O)n2C)n1C/C=C(/C)Cl`, for which the “hERG current change (%, negative = inhibition) at 10uM” value was -17.2%. Then `COc1cccc(CC(NC(C)=O)C(=O)NC2CCN(c3c(Cc4ccccc4)c(C)nc4ncnn34)CC2)c1` (centres unmarked), with -0.458%; and `O=[N+]([O-])c1ccc(Cl)c(NC(=S)N2CCCC2)c1`, with 5.47%; and `O=C(NCC1CCCN(C(=O)c2cccc(C(F)(F)F)c2)C1)c1ccc(F)cc1` (centres unmarked), with -8.13%. Next, `CC(C)CC(=O)Nc1ccccc1Oc1ccccc1`: -2.96%; `O=C(Nc1ccccc1)c1cc(S(=O)(=O)Nc2cccnc2)ccc1Cl`: -3.06%; `NC(C(=O)O)c1cc(=O)[nH]o1` (centres unmarked): 13.4%. Then `CC(=O)N1CCOc2ccc(S(=O)(=O)N3CCC(C(=O)NCc4ccc(F)cc4)CC3)cc21`, with 4.09%. Take `CC(=O)c1ccc(C(=O)NC2CCCN(Cc3ccc(Cl)cc3)C2)s1` (centres unmarked): the “hERG current change (%, negative = inhibition) at 10uM” value is given as -66.4%. On to `O=C1N(Cc2cccnc2)C[C@@H]2C[C@@H](c3ccccc3C(F)(F)F)N3CCC[C@@]123`, for which the “hERG current change (%, negative = inhibition) at 10uM” value is on record as -11.2%.

`Cc1nn(CCC(=O)NNC(=S)NCC(C)C)c(C)c1Br`: the “hERG current change (%, negative = inhibition) at 10uM” value is reported as 14%. For `COc1ccc(CNCC(O)(c2ccc(F)cc2)c2ccc(F)cc2)cc1`, the “hERG current change (%, negative = inhibition) at 10uM” value is given as -67.3%. Next, `Cc1ccc(C)c(Cn2nnc3c(=O)[nH]c(C4CCCN(C(=O)C5CCCCC5)C4)nc32)c1` (centres unmarked): -51.5%; `Cc1c2cnn(CC(=O)N3CCC4(CC3)OCCO4)c(=O)c2c(C)n1Cc1ccccc1`: -0.415%. Next, `Cc1cc(NC(=O)Nc2ccc(Cl)cc2)n(C(C)(C)C)n1`: 17.7%; `CCOc1cccc(C(=O)Nc2ccc3c(c2)OCCO3)c1`: 3.35%; `Cc1nc2ccccn2c1C(=O)NNC(=O)Nc1cccc(C(F)(F)F)c1`: -11%. Next, `O=C(c1cnc2n(c1=O)CCS2)N1CCN(c2ccc([N+](=O)[O-])cc2)CC1`: -63%.

Regarding `CCC(C)(C)NC(=O)CN(Cc1cccs1)C(=O)CCC(=O)Nc1nccs1`, the “hERG current change (%, negative = inhibition) at 10uM” value is -36.6%. As for `COc1ccc(C(C(=O)NC2CCCCC2)N(C(=O)c2snc(C(N)=O)c2N)c2ccccc2OC)cc1` (centres unmarked), the “hERG current change (%, negative = inhibition) at 10uM” value is listed as 11.4%. Consider `CC(C)CN(C(=O)COC(=O)c1ccc2c(c1)NC(=O)CS2)C1CCS(=O)(=O)C1` (centres unmarked), for which the “hERG current change (%, negative = inhibition) at 10uM” value worked out at 13.1%. Consider `Cc1cc(Cl)ccc1OCC(=O)N1C(C)CCCC1C` (centres unmarked), for which the “hERG current change (%, negative = inhibition) at 10uM” value is given as -6.46%. With `COc1ccc(C(=O)NC2CC2)cc1OC1CCN(Cc2ccc(F)c(F)c2)CC1`, the “hERG current change (%, negative = inhibition) at 10uM” value is -75.2%. As to `Cc1nc2ncnn2c(N2CCC(C(=O)NCC3CCCO3)CC2)c1Cc1ccccc1` (centres unmarked), the “hERG current change (%, negative = inhibition) at 10uM” value is on record as -17.6%.

For `Cc1ccc2c(c1)NC(=O)C(CC(=O)NCCCN1CCCC1=O)O2` (centres unmarked), the “hERG current change (%, negative = inhibition) at 10uM” value is recorded as 16.5%. Turning to `CC(C)Oc1ccc(S(=O)(=O)N2CCOCC2)cc1NC(=O)CN1C(=O)NC2(CCCC2)C1=O`, the “hERG current change (%, negative = inhibition) at 10uM” value is recorded as -17.8%. Then `CN(CC(=O)Nc1c(Cl)cccc1Cl)C(=O)c1ccc(-n2cncn2)c([N+](=O)[O-])c1`, with 5.71%; and `CCN(Cc1ccccc1)C(=O)CCS(=O)(=O)c1cc2c(cc1Cl)NC(=O)CO2`, with -50.7%.

With `O=C(NCCCN1CCCC1=O)c1ccc2c(=O)n(Cc3ccco3)c(=S)[nH]c2c1`, the “hERG current change (%, negative = inhibition) at 10uM” value amounted to -17.8%. For the compound `CCOc1cc(-c2ccc(N)c(OCC)c2)ccc1N`, the “hERG current change (%, negative = inhibition) at 10uM” value was -10.2%. As for `CCN(CC)CCOC(=O)C(O)(c1ccccc1)c1ccccc1.Cl`, the “hERG current change (%, negative = inhibition) at 10uM” value is recorded as -42.1%.

Regarding `O=C(c1cccs1)N1CCN(c2nc3c(F)cc(F)cc3s2)CC1`, the “hERG current change (%, negative = inhibition) at 10uM” value was -50.1%. Take `CCOC(=O)C(Cc1ccc(OC)c([N+](=O)[O-])c1)NC(=O)CCC(=O)Nc1ccc(OC)cc1` (centres unmarked): the “hERG current change (%, negative = inhibition) at 10uM” value is reported as 1.35%. Next, `CCN1CCN(c2c(S(=O)(=O)c3ccc(C)c(C)c3)cnc3ccc(F)cc23)CC1`: -53.4%; `CS(=O)(=O)c1ccc(N2CCOCC2)c(S(C)(=O)=O)c1`: -5.39%; `O=C(CCNS(=O)(=O)c1ccc(Br)cc1)NC1CCN(Cc2ccccc2)CC1`: -61.9%. Then `C=CCN(c1ccccc1)S(=O)(=O)c1cccc(C(=O)NCC(c2ccccc2OC)N2CCCC2)c1` (centres unmarked), with -70.5%.

For `Cc1ccc(NC(=S)N(CCCN2CCOCC2)Cc2cccs2)c(C)c1`, the “hERG current change (%, negative = inhibition) at 10uM” value is -11.7%. Then `CC1(c2nnc(Cc3ccccc3)o2)CC(c2ccc(Cl)cc2)=NO1` (centres unmarked), with -23.3%; and `CC(=O)N1CCC2(CC1)CC(=O)c1cc(OCC(=O)NCc3ccc(C)cc3)ccc1O2`, with -21.3%.
